This is a sample that favours compounds with a hit; in the whole collection about 1.9% have one here.
A1 inh = inhibitors of the anti-apoptotic protein A1, read as caspase activation. caspase activation, % (test concentration not listed). MEF A1-2A-BIM cells, Caspase-Glo 3/7 luminescence, 3 h; percent of clofoctol response, vehicle zero. 0.066% of 330,000 active;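 active = over half of replicate activation scores above 10%, or exactly half above 10 with the replicate mean above 10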
GSIS activator = GLuc luminescence reporter in INS-1E cells, primary screen for activators of glucose-dependent secretion of insulin; activation, % at 16.6 µM; 0.61% of 370,000 active; INS-1E GLuc reporter insulin secretion, 2-3 h;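 active = lowest replicate activation of at least 40%, so every replicate reaches that level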;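 note: 0% = median of neutral control wells and 100% = median of IBMX positive control wells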
Neddylation inh = inhibitors of human cullin neddylation; P61081+Q13564; TR-FRET cullin neddylation, biochemical; inhibition, % at 25 µM; 0.58% of 360,000 active; in the data active = inhibition above about 36%
Target sequence (P61081 whole entry, looked up): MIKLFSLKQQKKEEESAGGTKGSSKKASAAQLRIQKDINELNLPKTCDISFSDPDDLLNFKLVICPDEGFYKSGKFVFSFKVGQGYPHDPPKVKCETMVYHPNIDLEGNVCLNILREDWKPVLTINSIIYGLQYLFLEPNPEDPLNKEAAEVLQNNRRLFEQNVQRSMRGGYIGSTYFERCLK
Target sequence (Q13564 whole entry, looked up): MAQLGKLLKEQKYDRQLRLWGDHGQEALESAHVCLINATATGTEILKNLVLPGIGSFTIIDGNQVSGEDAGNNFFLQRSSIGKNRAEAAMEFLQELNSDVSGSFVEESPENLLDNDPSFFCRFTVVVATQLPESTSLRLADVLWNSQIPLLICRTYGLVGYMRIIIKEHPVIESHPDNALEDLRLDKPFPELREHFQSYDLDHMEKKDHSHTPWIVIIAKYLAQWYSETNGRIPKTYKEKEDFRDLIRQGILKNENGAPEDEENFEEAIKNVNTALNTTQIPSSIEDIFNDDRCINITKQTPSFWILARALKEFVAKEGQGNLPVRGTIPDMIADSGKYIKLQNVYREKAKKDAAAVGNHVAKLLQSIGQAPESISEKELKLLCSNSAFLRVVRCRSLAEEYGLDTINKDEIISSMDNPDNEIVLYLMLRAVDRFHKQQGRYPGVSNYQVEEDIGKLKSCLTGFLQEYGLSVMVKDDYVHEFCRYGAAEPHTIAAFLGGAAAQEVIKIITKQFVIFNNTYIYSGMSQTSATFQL
Vif inh = blocks HIV Vif function. HEK293T cells, Vif self-association by quenched fluorescence, imaging, 24 h. 0.35% of 340,000 active. inhibition, % at 7.49 µM; in the data active = inhibition above about 50%, passing the limit was not always enough
dFosB activator = mouse delta FosB homodimer activation; purified delta FosB, TAMRA-CDK5 oligo fluorescence polarization; percent of positive-control signal above neutral wells; activation, % at 25 µM; 0.99% of 340,000 active; AID 493131;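 active = mean activation above about 17%, with every replicate also reaching it, limit read from the data, passing the limit was not always enough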
The depositor's hits bear a star.

Results for COc1ccc2c3c(n(C)c2c1)[C@@H](CO)N(C)CC31CN(S(C)(=O)=O)C1 ?
GSIS activator: 18

Results for CCN1C(=O)NC(c2ccccc2)C1=O (stereo unspecified) ?
A1 inh: 1; Neddylation inh: 6; Vif inh: 81*; dFosB activator: 2

Results for COc1cccc(Nc2ccc(C(=O)O)cc2N)c1 ?
A1 inh: -2; GSIS activator: -2; Neddylation inh: 40*; Vif inh: -7; dFosB activator: -3

How did Cc1nc(C)c(-c2ccc(SCC(=O)Nc3ccc(C)c(Cl)c3)nn2)s1 do in these assays?
A1 inh: 0; GSIS activator: 41*; Neddylation inh: -44; Vif inh: -6; dFosB activator: -6

How did CCN1CC(=O)N2[C@H](CO)[C@@H](c3ccc(Br)cc3)[C@@H]2C1 do in these assays?
GSIS activator: -5

Results for OCC1OC(n2cnc3c(NCc4ccccc4O)ncnc32)C(O)C1O (stereo unspecified) ?
GSIS activator: -20; Neddylation inh: 61*; Vif inh: 2; dFosB activator: -2

What do the screens show for `COC(=O)C[C@H]1CC[C@H]2[C@@H](COC[C@@H](O)CN2S(=O)(=O)c2ccccc2C)O1`?
GSIS activator: 7

What do the screens show for `CCN(CC)S(=O)(=O)c1ccc(O)c(NC(=O)c2cc(-c3cc(OC)c(OC)c(OC)c3)nc3ccccc23)c1`?
A1 inh: 0; Neddylation inh: 38*; Vif inh: -21; dFosB activator: 5

What do the screens show for `Cc1noc(C)c1NC(=O)N[C@@H]1C=C[C@@H](CC(=O)Nc2ccccc2)O[C@@H]1CO`?
GSIS activator: 2

What do the screens show for `COc1ccccc1S(=O)(=O)N1[C@@H]2CNC[C@H]1[C@H]2c1ccc(-c2ccccc2C)cc1`?
GSIS activator: -20

How did COc1cc(/C=C2\SC(=S)N(NS(=O)(=O)c3ccccc3)C2=O)ccc1O do in these assays?
A1 inh: 0; GSIS activator: -1; Neddylation inh: -39; Vif inh: 2; dFosB activator: 21*

Results for C[C@H]1CN([C@@H](C)CO)C(=O)c2cc(NC(=O)CCC(F)(F)F)ccc2O[C@@H]1CN(C)C ?
GSIS activator: 3

What do the screens show for `COc1ccc(OC)c(-c2csc(NC(=O)CSc3nnnn3C)n2)c1`?
A1 inh: 0; GSIS activator: 9; Neddylation inh: -41; Vif inh: 12; dFosB activator: 33*

What do the screens show for `COc1ccc2c3c([nH]c2c1)[C@@H](CO)N(C(=O)c1ccncc1)CC31CCN(C(=O)c2ccncc2)CC1`?
GSIS activator: 15

Results for C[C@@H]1CN([C@H](C)CO)C(=O)Cc2cc(NC(=O)CCCN(C)C)ccc2O[C@@H]1CN(C)CC1CCCCC1 ?
GSIS activator: 17

How did C[C@@H]1CN([C@@H](C)CO)C(=O)c2cc(NS(=O)(=O)c3ccc(Cl)cc3)ccc2O[C@H]1CN(C)S(=O)(=O)c1ccc(F)cc1 do in these assays?
GSIS activator: -7

Results for Cc1nn(CC(=O)NCc2ccccc2)c(C)c1[N+](=O)[O-] ?
A1 inh: 0; Neddylation inh: -5; Vif inh: 5; dFosB activator: -3

What do the screens show for `O=C(COC(=O)COc1ccc(Cl)cc1Br)NC1CCCCCC1`?
A1 inh: 0; GSIS activator: 14; Neddylation inh: -18; Vif inh: 59*; dFosB activator: -6

Results for COc1cc2sc3cc(NCC[C@@H]4CCCN4C)ccc3c(=O)c2cc1OC ?
A1 inh: 0; GSIS activator: 3; Neddylation inh: 1; Vif inh: 4; dFosB activator: 30*

Results for CC(=O)Nc1sc2c(c1-c1nc3ccccc3s1)CCN(C(C)C)C2 ?
A1 inh: inconclusive; Neddylation inh: 37; Vif inh: 11; dFosB activator: 35*

What do the screens show for `COc1ccc(C(C(=O)NC2CCCC2)N(CC2CCCO2)C(=O)Cn2nnc(-c3ccc(C)o3)n2)cc1` (stereo unspecified)?
A1 inh: 1; GSIS activator: -1; Neddylation inh: 4; Vif inh: 5; dFosB activator: -8

Compound activity from PubChem BioAssay.
